Screens: PubChem, National Center for Advancing Translational Sciences (NCATS)
D2 antagonist: antagonists of human D2 dopamine receptor; P14416; HEK293 TREx D2 cells, calcium flux, dopamine EC80; inhibition, % at 10 µM; hit rate 2% among 340,000; AID 485344; in the data active means inhibition above about 30%; inactive means below that, where a call was filed
Target sequence (P14416 whole entry, looked up): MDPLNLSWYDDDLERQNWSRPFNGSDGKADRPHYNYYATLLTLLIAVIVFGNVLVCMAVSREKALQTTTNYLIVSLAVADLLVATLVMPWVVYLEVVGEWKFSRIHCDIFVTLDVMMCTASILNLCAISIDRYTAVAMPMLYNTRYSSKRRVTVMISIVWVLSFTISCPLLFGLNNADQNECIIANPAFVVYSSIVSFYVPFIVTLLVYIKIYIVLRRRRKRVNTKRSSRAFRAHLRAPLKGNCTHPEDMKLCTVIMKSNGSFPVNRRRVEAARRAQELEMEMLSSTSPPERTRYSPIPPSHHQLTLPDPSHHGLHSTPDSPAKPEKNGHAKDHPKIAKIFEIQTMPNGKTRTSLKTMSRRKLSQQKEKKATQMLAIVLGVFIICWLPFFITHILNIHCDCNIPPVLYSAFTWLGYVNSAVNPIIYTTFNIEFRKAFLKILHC
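HEK293 T-REx D2 cells, tet-induced, calcium dye no-wash. Cpd pintool add, 180 s kinetic, then EC80 DA, 180 s kinetic. Ca flux read.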
D2 PAM-1: positively modulates the human D2 dopamine receptor allosterically. HEK293 T-REx D2, calcium flux, EC20 dopamine potentiation. potentiation, % at 10 µM. hit rate 0.34% among 340,000. AID 485347;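 active means potentiation over 3 SD above the plate norm, cut at about 30% in these data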
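Primary screen. Calcium kinetics in induced HEK293 T-REx D2 cells: compound pre-addition 180 s, EC20 dopamine, 180 s more.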
D2 PAM-2: human D2 receptor positive allosteric modulation; hit rate 0.23% among 360,000; DiscoveRx D2 beta-arrestin cells, luminescence, 90 min; 100% = 57 uM dopamine signal; potentiation, % (test concentration not listed); AID 624464; P14416; in the data active means potentiation above about 50%
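D2 cells co-treated with compound plus 50 nM dopamine (EC20) for 90 min at 37 deg C to detect potentiation. Beta-arrestin recruitment was read as enzyme-fragment luminescence after 1 h at ambient temperature. Full response was set by 57 uM dopamine.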
D2 ag-1: D2 dopamine receptor (human) agonism. HEK293 T-REx D2 cells, calcium flux agonist mode. activation, % at 2 µM. hit rate 0.53% among 340,000;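 active means activation over 3 SD above normal in the single-dose calcium agonist read, cut at about 30% in these data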
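Calcium-flux readout, 1 cycle/sec over 180 s following compound pin transfer, in inducible HEK293 Trex D2 cells (force-coupled); dopamine controls included. Positive calcium responses during this window marked compounds as potential agonists.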
D2 ag-2: human D2 receptor agonism in beta-arrestin assay; P14416; activation, % (no concentration beside the values); hit rate 0.084% among 360,000; DiscoveRx PathHunter D2 beta-arrestin, luminescence, 90 min; 100% = 57 uM dopamine signal; in the data active means activation above about 40%
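Agonist mode: compounds alone added to overnight-plated D2 PathHunter cells for 90 min at 37 C, with 57 uM final dopamine (EC100) defining full response. Beta-arrestin recruitment detected by chemiluminescent reagent, read after 1 h at ambient temperature.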
Each line names hits and unclear results; the compound was inactive in the other large screens. In the library only some 2.4% were active in any assay of this set; here they are far more common.

O=C(CCNS(=O)(=O)c1ccc(Br)cc1)NCc1cccs1	none
CC1CN(CCCCN2C(=O)c3ccccc3C2=O)CC(C)O1 (centres undefined)	D2 antagonist 39.9
CCOc1ccccc1CNC(=O)c1ccc(CS(=O)Cc2cccc(Cl)c2)o1 (centres undefined)	none (no result: D2 antagonist, D2 PAM-2, D2 ag-2)
COc1ccc(Br)cc1/C=C/C(=O)Nc1ccc2ccccc2c1	none
CCc1ccc(C(=O)c2cn(CC(=O)Nc3ccc(C)c(C)c3)c3ccccc3c2=O)cc1	none (no result: D2 antagonist, D2 PAM-2, D2 ag-2)
COc1cccc(C(=O)N2CCN(CCCc3ccccc3)CC2)c1OC	none
CC1=C(C(=O)OC2CCCC2)C(c2ccc(F)cc2F)CC(=O)N1 (centres undefined)	none (no result: D2 antagonist, D2 PAM-2, D2 ag-2)
COc1cc2ccccc2cc1C(=O)NCC(c1cccs1)N(C)C (centres undefined)	D2 antagonist 55.5
O=C(Nc1cccnc1)c1cccc(S(=O)(=O)N2CCCCC2)c1	D2 antagonist 53
COc1cccc(OC)c1-c1nn(-c2ncc(C(F)(F)F)cc2Cl)c(=O)o1	D2 antagonist 38
COc1ccc(OC)c(CNC(=O)c2ccc(-c3nc(CSc4ccccc4)c(C)o3)cc2)c1	none (no result: D2 antagonist, D2 PAM-2, D2 ag-2)
CCOC(=O)c1cnc2ccc(OCC)cc2c1N1CCN(c2cccc(Cl)c2)CC1	none (no result: D2 antagonist, D2 PAM-2, D2 ag-2)
CCOc1ccc(S(=O)(=O)N2CCCCC2)cc1NC(=O)Cc1ccsc1	D2 antagonist 33.9
CCOC(=O)CN(C(=O)CSc1nnc2c(n1)[nH]c1ccc(F)cc12)c1ccccc1	D2 antagonist 72.5
O=C(CSc1ncc(-c2ccccc2)n1C1CCCC1)N1CCc2ccccc21	D2 antagonist 31
CCOC(=O)c1ccc(N2CCN(c3cc(C)ccc3C)CC2)c(NC(=O)Nc2ccc(Cl)cc2)c1	none (no result: D2 antagonist, D2 PAM-2, D2 ag-2)
CCN(CC)CCCNC(=O)c1ccccc1NC(=O)C1=CSCCO1	none (no result: D2 antagonist, D2 PAM-1, D2 ag-1)
COc1cccc(NC(=O)CN(C)C(=O)CC(NC(=O)c2ccccc2Cl)c2ccccc2)c1 (centres undefined)	D2 antagonist 32
Fc1ccc(CSc2ncnc3c2oc2ccccc23)cc1	none
Cc1cc(C)cc(-c2nnc(SCC(=O)Nc3cc(C)on3)o2)c1	D2 antagonist 36.3
O=C(CSc1nc(=O)[nH]c2c1CCCC2)NCc1ccc(Cl)cc1	none (no result: D2 antagonist, D2 PAM-2, D2 ag-2)
CN(c1ccc(OCC(=O)N2CCOCC2)cc1)S(=O)(=O)c1ccc(Cl)cc1	D2 antagonist 35
NC(N)=NC(N)=Nc1ccc2ccccc2c1	D2 antagonist 33
Cc1ccccc1NC1=C(C(=O)c2ccccc2)N(C)S(=O)(=O)c2ccccc21	none
O=C(CN1CCC2(CC1)OCCO2)c1ccc2cc[nH]c2c1	none
COc1cc(C2=Nc3ccc(Br)cc3C(c3ccccc3)N2CC(=O)NN)cc(OC)c1OC (centres undefined)	D2 antagonist 86
CC(C)=N/N=C1/NC(=O)C(CC(=O)Nc2cc(Cl)ccc2C)S1 (centres undefined)	D2 antagonist 46
C=CCOc1ccccc1CNCCCN1CCOCC1	D2 PAM-1 37
Nc1ccc2ncccc2c1N	none (no result: D2 antagonist, D2 PAM-1, D2 ag-1)
COc1cc(OC)cc(C(=O)NC2CC3CCC(C2)N3Cc2ccco2)c1 (centres undefined)	D2 antagonist 48
Cc1ccc(S(=O)(=O)Nc2ccc3c(c2)nc(CCN2CCOCC2)n3C)cc1	none
O=S(=O)(NCCc1csc2nc(-c3ccc(Cl)cc3)nn12)c1cccs1	none (no result: D2 antagonist, D2 PAM-2, D2 ag-2)
O=C(CSc1n[nH]c(-c2ccco2)n1)Nc1ccccc1Cl	D2 antagonist 30.3
COc1ccc(Nc2nc3ccccc3n3c(N)nnc23)cc1	none (no result: D2 antagonist, D2 PAM-2, D2 ag-2)
COc1ccccc1N1CCN(CC(O)c2ccc3cc[nH]c3c2)CC1 (centres undefined)	D2 antagonist 60, D2 ag-1 37
Cc1cc(NC(=O)CCC(=O)N(c2ccc(C)c(F)c2)C(C(=O)NC2CCCC2)c2ccco2)no1 (centres undefined)	none (no result: D2 antagonist, D2 ag-1)
CC(C)Oc1ccc(CNC(=O)C2=Cc3ccccc3OC2)cc1	none (no result: D2 antagonist, D2 PAM-2, D2 ag-2)
CN1CCN(S(=O)(=O)c2cccc(C(=O)NC3(C)CCS(=O)(=O)C3)c2)CC1 (centres undefined)	D2 PAM-1 41
C1=C(c2ccccc2)CCN(c2ncnc3nc[nH]c23)C1	none
CCOC(=O)N1CCN(C(=O)CSc2nnc(Cc3ccccc3)o2)CC1	D2 PAM-1 31
CC(=O)C(=Nc1ccccc1Cl)NNc1ccc(Cl)cc1	D2 PAM-1 34, D2 PAM-2 inconclusive, D2 ag-2 inconclusive
